Inconclusive results are not listed. Active and inactive are the calls of the source. Unless noted, calls follow the shape of the full dose curve. Residues, ends and D or L forms follow the SMILES beside them.
Legend:
[1] = qHTS assay to identify small molecule agonists of the vitamin D receptor (VDR) signaling pathway - cell viability counter screen (AID 743224; active = well fitted curve in the direction sought with a large enough effect in the repeat runs; an effect the other way counts as inactive or inconclusive; also: series mostly up to about 63 µM; nearly all actives have a fitted effect of over 50% in size)
Method in brief: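 Compounds were pin-transferred onto VDR-bla cells plated 4 h earlier; following 16 h incubation at 37C, cell viability was quantified by CellTiter-Glo luminescence after 30 min at room temperature.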

[2] = qHTS assay to identify small molecule agonists of the NFkB signaling pathway (AID 1159509; active = well fitted curve in the direction sought with a large enough effect in the signal ratio in the repeat runs, not every such curve was filed as active; the % refers to the signal ratio; also: series mostly up to about 61 µM)
Method in brief: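 Beta-lactamase reporter assay run in quantitative high-throughput format on an NF-kB-responsive ME-180 line, with 5 hr compound treatment and a FRET-based blue/green fluorescence readout.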

[3] = qHTS assay to identify small molecule agonists of the NFkB signaling pathway - cell viability counter screen (AID 1159515); also: series mostly up to about 61 µM; nearly all actives have a fitted effect of over 55% in size
Method in brief: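 Parallel cytotoxicity counter screen in ME-180 cells carrying an NFkB-response-element beta-lactamase reporter, 2,000 cells/well. Compound exposure lasted 5 hr at 37 C, 5% CO2. Cell viability was quantified by CellTiter-Glo luminescence.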

[4] = qHTS assay to identify small molecule agonists of the endoplasmic reticulum stress response signaling pathway (AID 1159516; active = well fitted activation curve with a large enough effect in the signal ratio in the repeat runs, not every such curve was filed as active; the % refers to the signal ratio)
Method in brief: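 Using a HeLa line with an ESRE-driven beta-lactamase gene, agonist activity was measured by FRET substrate fluorescence (460 and 530 nm emission) after cells were treated with compounds for 5 hr at 37 C and 5% CO2.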

[5] = qHTS assay to identify small molecule agonists of the endoplasmic reticulum stress response signaling pathway - cell viability counter screen (AID 1159517);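 also: HeLa cells carrying an ER stress response element beta-lactamase reporter; series mostly up to about 61 µM; nearly all actives have a fitted effect of over 50% in size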
Method in brief: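 Cytotoxicity of test compounds toward ESRE-bla HeLa cells was assessed after 5 hr exposure. The luminescent CellTiter-Glo signal was measured 30 min after reagent addition.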

[6] = qHTS assay to identify small molecule antagonists of the retinoid-related orphan receptor gamma (ROR-gamma) signaling pathway - cell viability counter screen (AID 1159520; active = well fitted curve in the direction sought with a large enough effect in the repeat runs; an effect the other way counts as inactive or inconclusive; also: nearly all actives have a fitted effect of over 50% in size)
Method in brief: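 Tet-on ROR gamma CHO cells (1,000/well) were plated 4 hr, given compounds in DMSO for 2 hr at 37 C, then induced with 1 uM final doxycycline for 16 hr. Viability was read as ATP by CellTiter-Glo luminescence after 30 min.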

[7] = target: Nuclear receptor ROR-gamma (Homo sapiens) (UniProt P51449); assay: qHTS assay to identify small molecule antagonists of the retinoid-related orphan receptor gamma (ROR-gamma) signaling pathway (AID 1159521; active = well fitted curve in the direction sought with a large enough effect in the repeat runs; an effect the other way counts as inactive or inconclusive;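 also: CHO cells with doxycycline inducible ROR-gamma driving an RORE luciferase reporter; top concentration of the series differs between compounds; nearly all actives have a fitted effect of over 50% in size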)
Method in brief: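 Readout: ONE-Glo luciferase luminescence, 30 min at room temperature. System: Tet-on RORγ CHO, RORE-LUC. Sequence: compound 2 h, doxycycline 1 uM final, 16 h at 37 C.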

[8] = qHTS assay to identify small molecule agonists of the AP-1 signaling pathway - cell viability counter screen (AID 1159525); also: nearly all actives have a fitted effect of over 55% in size
Method in brief: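 Each titration point was normalised to DMSO and tetra n-octyl ammonium bromide controls. The read was Cell Titer Glo luminescence after 30 min at RT, following 5 h compound exposure of ME-180 AP-1-bla cells at 37 °C.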

[9] = qHTS assay to identify small molecule agonists of the AP-1 signaling pathway (AID 1159526)
[10] = qHTS assay to identify small molecule antagonists of the vitamin D receptor (VDR) signaling pathway - cell viability counter screen (AID 743225; active = well fitted curve in the direction sought with a large enough effect in the repeat runs; an effect the other way counts as inactive or inconclusive; also: nearly all actives have a fitted effect of over 50% in size)
Method in brief: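 Cytotoxicity toward the VDR-bla HEK 293T line was scored by ATP-based CellTiter-Glo luminescence, read in the wells already used for the beta-lactamase readout after 16 h compound treatment under 3 nM 1-alpha,25-dihydroxyvitamin D3 stimulation.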

Measured: Potency

N=C(N)c1ccc(OCCCCCOc2ccc(C(=N)N)cc2)cc1
not listed: [10]
inactive: all other assays above

O=c1cc[nH]c(=S)[nH]1
not listed: [4] | [10]
inactive: all other assays above

O=C(c1ccccc1)C(O)c1ccccc1 (stereo unspecified)
not listed: [3] | [4] | [10]
inactive: all other assays above

CCCN(CCC)S(=O)(=O)c1ccc(C(=O)O)cc1
not listed: [2] | [10]
inactive: all other assays above

C[C@]12C=CC(=O)C=C1CC[C@@H]1[C@@H]2[C@@H](O)C[C@@]2(C)[C@H]1CC[C@]2(O)C(=O)CO
not listed: [3] | [4]
inactive: all other assays above

Nc1ccc(O)c(C(=O)O)c1
not listed: [3] | [10]
inactive: all other assays above

COC(=O)[C@H](Cc1ccccc1)NC(=O)[C@@H](N)CC(=O)O (H-Asp-Phe-OMe)
not listed: [3] | [4] | [10]
inactive: all other assays above

O=S(=O)(O)c1ccc2cc(O)ccc2c1
not listed: [7] | [10]
inactive: all other assays above

Cc1cc(=O)n(-c2ccccc2)n1C
not listed: [3] | [4]
inactive: all other assays above

CC(=O)NS(=O)(=O)c1ccc(N)cc1
not listed: [3] | [10]
inactive: all other assays above

Cc1ccc(O)cc1
inactive: all assays above

O=C(O)c1cccnc1
not listed: [3] | [4] | [10]
inactive: all other assays above

CC(O)C(=O)O (stereo unspecified)
not listed: [4]
inactive: all other assays above

O=C(O)c1cccc([N+](=O)[O-])c1
not listed: [4]
inactive: all other assays above

Nc1ccc(S(=O)(=O)Nc2nccs2)cc1
not listed: [4] | [7] | [10]
inactive: all other assays above

CCOc1ccc(NC(=O)CC(C)O)cc1 (stereo unspecified)
not listed: [4] | [10]
inactive: all other assays above

CC(=O)OCC(COC(C)=O)OC(C)=O
not listed: [3] | [4] | [10]
inactive: all other assays above

CCCNC(=O)NS(=O)(=O)c1ccc(Cl)cc1
not listed: [4]
inactive: all other assays above

O=C(O)CCC(=O)O
not listed: [3]
inactive: all other assays above

CCC1(c2ccccc2)C(=O)NCNC1=O
not listed: [2]
inactive: all other assays above

Nc1ccc(S(=O)(=O)c2ccc(N)cc2)cc1
inactive: all assays above

CCCC(O)C(CC)CO (stereo unspecified)
not listed: [3] | [4] | [10]
inactive: all other assays above

NS(=O)(=O)c1cc(C(=O)O)c(NCc2ccco2)cc1Cl
not listed: [3] | [10]
inactive: all other assays above

O=C(O)CCCCC(=O)O
not listed: [4] | [7] | [10]
inactive: all other assays above

CCCCCCCCCCCCCCCC(=O)O
not listed: [4] | [7] | [10]
inactive: all other assays above

CCCC(CCC)C(=O)O
not listed: [3] | [4] | [7]
inactive: all other assays above

Cc1cn([C@H]2C[C@H](N=[N+]=[N-])[C@@H](CO)O2)c(=O)[nH]c1=O
not listed: [3] | [4] | [10]
inactive: all other assays above

O=C(O)C(=O)O
not listed: [7]
inactive: all other assays above

CC1(C)[C@@H]2CC[C@@]1(C)C(=O)C2
not listed: [2]
inactive: all other assays above

CC(O)CO (stereo unspecified)
not listed: [3]
inactive: all other assays above

NNC(=O)c1ccncc1
not listed: [3] | [4]
inactive: all other assays above

CC(C)(Oc1ccc(C2CC2(Cl)Cl)cc1)C(=O)O (stereo unspecified)
not listed: [10]
inactive: all other assays above

NC(=O)c1cnccn1
not listed: [3] | [4]
inactive: all other assays above

OCCc1ccccc1
not listed: [3] | [10]
inactive: all other assays above
